Results taken from the supplement of paper PMC10849652.
About 7,900 targets were measured; listed, in parts, are those with a hit and a random draw of the rest. About 0.6% of all pairs of compound and target were hits.

compound: c1cn2cc(-c3ccc4cn[nH]c4c3)nc(Nc3ccc(N4CCOCC4)cc3)c2n1 [entospletinib]; test: log2 fold change, soluble protein after heating vs DMSO (PISA); higher = thermal stabilisation; K562 cells, 10 uM, 30 min; active = over 0.2 and 3.5 SD of the protein, either way, in both replicates (recomputed)
How it was run: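 K562 cells at 2×10^6 cells/mL were treated for 30 min with 10 μM compound, and aliquots were heated for 3 min over 48°C-58°C before pooling. Extraction used PBS with 0.5% NP-40 at 4°C, and soluble protein was the supernatant after 21,000xg for 90 min, measured by TMTpro 16plex LC-MS/MS with channel sums equalised. Thermal stability values, relative to control samples and from duplicates, are log2 fold changes.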

UniProt Q14681, sequence (Q14681 whole entry, looked up): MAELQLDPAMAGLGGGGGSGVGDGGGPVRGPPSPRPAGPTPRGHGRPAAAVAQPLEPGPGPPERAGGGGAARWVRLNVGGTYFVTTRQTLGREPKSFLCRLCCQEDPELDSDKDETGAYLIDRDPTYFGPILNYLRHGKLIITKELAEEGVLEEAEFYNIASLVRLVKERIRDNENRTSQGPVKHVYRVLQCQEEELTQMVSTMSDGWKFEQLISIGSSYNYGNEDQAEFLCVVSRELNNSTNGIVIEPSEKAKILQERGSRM
UniProt Q8IWB1, sequence (Q8IWB1 whole entry, looked up): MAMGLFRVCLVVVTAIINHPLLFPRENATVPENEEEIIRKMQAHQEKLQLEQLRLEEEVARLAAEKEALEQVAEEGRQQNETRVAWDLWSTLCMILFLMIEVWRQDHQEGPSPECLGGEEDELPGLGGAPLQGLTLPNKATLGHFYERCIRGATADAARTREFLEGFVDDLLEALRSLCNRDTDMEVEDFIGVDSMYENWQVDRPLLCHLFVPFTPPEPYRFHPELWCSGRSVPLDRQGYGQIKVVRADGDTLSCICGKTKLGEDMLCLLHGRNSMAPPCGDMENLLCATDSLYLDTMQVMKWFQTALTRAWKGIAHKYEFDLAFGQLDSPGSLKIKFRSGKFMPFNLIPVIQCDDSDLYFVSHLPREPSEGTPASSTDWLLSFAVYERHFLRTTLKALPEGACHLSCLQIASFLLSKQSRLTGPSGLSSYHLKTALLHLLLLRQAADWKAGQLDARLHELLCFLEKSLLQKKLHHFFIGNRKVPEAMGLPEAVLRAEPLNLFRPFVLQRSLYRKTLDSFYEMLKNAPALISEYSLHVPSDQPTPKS
UniProt Q14974, sequence (Q14974 whole entry, looked up): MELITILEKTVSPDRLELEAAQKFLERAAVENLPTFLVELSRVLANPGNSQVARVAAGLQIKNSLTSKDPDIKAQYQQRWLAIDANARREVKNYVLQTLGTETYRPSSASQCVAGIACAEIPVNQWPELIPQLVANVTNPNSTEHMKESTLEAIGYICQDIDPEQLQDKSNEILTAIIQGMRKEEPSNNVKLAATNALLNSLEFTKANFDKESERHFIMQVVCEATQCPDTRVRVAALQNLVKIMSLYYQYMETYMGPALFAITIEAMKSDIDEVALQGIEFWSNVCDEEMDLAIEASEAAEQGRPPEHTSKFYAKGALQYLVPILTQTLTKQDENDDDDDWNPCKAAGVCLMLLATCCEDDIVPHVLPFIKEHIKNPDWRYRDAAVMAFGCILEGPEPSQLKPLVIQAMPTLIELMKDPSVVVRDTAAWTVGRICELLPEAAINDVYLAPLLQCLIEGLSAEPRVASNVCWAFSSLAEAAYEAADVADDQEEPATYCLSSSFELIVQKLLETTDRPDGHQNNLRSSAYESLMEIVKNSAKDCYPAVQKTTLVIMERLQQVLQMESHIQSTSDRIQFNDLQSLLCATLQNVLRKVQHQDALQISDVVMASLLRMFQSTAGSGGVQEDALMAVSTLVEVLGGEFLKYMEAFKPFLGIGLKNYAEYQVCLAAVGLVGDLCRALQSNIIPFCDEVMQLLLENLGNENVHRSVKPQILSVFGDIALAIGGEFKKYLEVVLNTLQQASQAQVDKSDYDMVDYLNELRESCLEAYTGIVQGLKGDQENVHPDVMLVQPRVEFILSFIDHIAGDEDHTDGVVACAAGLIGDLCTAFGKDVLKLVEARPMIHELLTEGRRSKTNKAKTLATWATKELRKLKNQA
UniProt P45983, sequence (P45983 whole entry, looked up): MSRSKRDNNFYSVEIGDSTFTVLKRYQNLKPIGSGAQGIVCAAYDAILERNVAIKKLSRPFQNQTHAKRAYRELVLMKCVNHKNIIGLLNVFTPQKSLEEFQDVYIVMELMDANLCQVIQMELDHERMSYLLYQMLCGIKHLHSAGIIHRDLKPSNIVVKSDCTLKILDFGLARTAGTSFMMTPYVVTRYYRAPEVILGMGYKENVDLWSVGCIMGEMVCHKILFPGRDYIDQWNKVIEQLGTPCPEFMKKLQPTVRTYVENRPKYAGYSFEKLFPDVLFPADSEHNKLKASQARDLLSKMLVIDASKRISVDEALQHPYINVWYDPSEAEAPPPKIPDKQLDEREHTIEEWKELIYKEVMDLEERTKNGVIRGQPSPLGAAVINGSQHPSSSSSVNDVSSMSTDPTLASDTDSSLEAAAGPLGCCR
UniProt P33947, sequence (P33947 whole entry, looked up): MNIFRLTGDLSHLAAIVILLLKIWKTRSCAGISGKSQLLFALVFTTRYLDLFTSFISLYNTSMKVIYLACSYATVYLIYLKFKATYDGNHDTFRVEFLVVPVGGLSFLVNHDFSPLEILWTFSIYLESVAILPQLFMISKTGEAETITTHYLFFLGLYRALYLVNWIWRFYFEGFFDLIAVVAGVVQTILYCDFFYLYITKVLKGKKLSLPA
UniProt Q8NC56, sequence (Q8NC56 whole entry, looked up): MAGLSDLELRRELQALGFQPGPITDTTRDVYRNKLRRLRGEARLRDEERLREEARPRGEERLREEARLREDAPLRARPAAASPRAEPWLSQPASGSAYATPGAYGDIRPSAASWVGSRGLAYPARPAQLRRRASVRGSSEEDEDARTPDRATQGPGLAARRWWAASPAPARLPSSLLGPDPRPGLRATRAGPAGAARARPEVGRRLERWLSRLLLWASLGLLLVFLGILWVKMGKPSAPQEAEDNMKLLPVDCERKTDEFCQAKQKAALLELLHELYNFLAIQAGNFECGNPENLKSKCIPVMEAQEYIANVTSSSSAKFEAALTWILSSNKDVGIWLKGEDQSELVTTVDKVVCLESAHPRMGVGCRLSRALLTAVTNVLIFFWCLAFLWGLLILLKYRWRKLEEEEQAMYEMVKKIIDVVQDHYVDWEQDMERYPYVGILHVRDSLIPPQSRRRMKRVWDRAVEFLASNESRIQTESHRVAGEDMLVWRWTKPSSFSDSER
UniProt Q9H3F6, sequence (Q9H3F6 whole entry, looked up): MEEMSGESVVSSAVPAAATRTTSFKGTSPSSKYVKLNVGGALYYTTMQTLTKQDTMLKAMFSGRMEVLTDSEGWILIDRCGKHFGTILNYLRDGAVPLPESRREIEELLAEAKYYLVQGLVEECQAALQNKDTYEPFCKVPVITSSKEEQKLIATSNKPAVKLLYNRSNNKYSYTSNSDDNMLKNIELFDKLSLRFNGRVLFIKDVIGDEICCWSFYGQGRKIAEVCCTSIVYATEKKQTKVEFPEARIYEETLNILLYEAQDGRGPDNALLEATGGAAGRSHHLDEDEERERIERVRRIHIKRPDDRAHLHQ
UniProt P07948, sequence (P07948 whole entry, looked up): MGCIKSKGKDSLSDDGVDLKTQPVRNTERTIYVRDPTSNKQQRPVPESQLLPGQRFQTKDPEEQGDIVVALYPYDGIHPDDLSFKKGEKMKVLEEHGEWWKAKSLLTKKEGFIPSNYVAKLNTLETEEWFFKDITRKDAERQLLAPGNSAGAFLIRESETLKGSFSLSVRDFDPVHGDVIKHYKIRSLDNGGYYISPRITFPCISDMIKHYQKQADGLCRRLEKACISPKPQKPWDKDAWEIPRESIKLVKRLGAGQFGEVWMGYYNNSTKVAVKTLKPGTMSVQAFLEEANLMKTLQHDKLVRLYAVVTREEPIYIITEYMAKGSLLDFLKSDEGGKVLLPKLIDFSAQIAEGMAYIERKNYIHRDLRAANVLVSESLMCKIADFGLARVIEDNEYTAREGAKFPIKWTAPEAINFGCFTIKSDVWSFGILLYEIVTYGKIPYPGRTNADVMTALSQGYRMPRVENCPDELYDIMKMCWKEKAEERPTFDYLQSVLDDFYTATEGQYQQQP
UniProt Q9BRT3, sequence (Q9BRT3 whole entry, looked up): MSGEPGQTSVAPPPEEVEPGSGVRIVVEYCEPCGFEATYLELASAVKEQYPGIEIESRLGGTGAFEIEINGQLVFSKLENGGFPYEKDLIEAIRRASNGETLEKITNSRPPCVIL
UniProt Q9BU23, sequence (Q9BU23 whole entry, looked up): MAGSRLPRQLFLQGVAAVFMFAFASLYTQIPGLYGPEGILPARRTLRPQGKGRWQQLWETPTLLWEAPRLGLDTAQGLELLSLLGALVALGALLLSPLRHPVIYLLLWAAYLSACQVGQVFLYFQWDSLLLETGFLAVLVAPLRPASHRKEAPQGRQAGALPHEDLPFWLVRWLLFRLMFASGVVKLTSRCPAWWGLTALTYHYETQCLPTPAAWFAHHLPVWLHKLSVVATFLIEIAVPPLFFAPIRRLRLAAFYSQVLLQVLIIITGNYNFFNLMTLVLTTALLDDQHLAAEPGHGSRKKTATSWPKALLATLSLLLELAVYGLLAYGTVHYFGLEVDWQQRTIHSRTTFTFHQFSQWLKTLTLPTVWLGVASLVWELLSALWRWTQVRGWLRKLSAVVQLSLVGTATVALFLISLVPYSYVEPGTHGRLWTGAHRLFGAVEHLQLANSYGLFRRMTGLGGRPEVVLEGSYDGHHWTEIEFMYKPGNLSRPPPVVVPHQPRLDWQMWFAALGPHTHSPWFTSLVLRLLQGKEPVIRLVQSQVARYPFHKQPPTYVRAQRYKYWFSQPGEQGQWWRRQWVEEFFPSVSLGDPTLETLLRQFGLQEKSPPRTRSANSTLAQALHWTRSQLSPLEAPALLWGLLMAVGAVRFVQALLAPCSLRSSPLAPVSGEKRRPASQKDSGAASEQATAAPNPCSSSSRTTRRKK

log2 fold change, inactive:
LRBA (UniProt P50851) -0.002
MIEN1 (UniProt Q9BRT3) -0.01
KCTD2 (UniProt Q14681) 0.139
LEMD2 (UniProt Q8NC56) -0.039
LMF2 (UniProt Q9BU23) -0.019
LARP1 (UniProt Q6PKG0) 0.028
ITPRIP (UniProt Q8IWB1) -0.005
KCTD10 (UniProt Q9H3F6) 0.047
KPNB1 (UniProt Q14974) 0.078
KDELR2 (UniProt P33947) 0.101
LYN (UniProt P07948) -0.024
MAPK8 isoform 3 (UniProt P45983) -0.038
